In PubChem BioAssay (NCI):
Several values for one entry are separate records, joined by “and”; a condition that tells them apart may be missing. Identical values can stand only once. Compounds without any hit were thinned out: in the full panel of roughly 83,000, 20% have a hit.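 Interpretation: 100, growth as untreated; towards 0, rising growth inhibition; 0, no net growth; 0 to -100, cell death. Compounds scoring below 10 were considered active.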 The source holds several records for some structures; these can differ, active in one and inactive in another. Activity calls are given as the source filed them.

The compounds below were run on OVCAR-8 ovarian (assay: NCI-60 one-dose screen, 48 h (100 = growth as untreated, 0 = no growth, -100 = all killed)). Details: 10 µM.
Procedure: Growth inhibition of the OVCAR-8 human tumor cell line is measured as a screen for anti-cancer activity. Cells are grown in 96 well plates and exposed to the test compound for 48 hours. Compounds are tested at a single concentration, which is 10^-5 M for most compounds. The reported endpoint is percent growth (GI% or GIPRCNT), where numbers from 0 - 100% represent growth inhibition, and numbers from -100% - 0 represent cell death. For example, a value of 40 represents 60% growth inhibition. A value of 0 means no net growth occurred over the course of the experiment. A value of -40 indicates 40% of cells at the beginning of the experiment died by the end of the experiment. A value of -100 means all cells are dead at the end of the experiment.
NCI-60 Human Tumor Cell Lines Screen was performed using the standard one-dose NCI protocol, which is described in more detail at https://dtp.cancer.gov/discovery_development/nci-60/default.htm.
Compounds with GIPRCNT values below 10 were considered active. Activity score was based on GIPRCNT using the following formula: […]
Score is 0 for GIPRCNT values of 100 or above, 50 for GIPRCNT values of 0, and 100 for GIPRCNT values of -100.

Row | Structure (SMILES) | growth
1 | CCC(C)[C@H]1C(=O)O[C@H](C(C)C)C(=O)N(C)[C@@H](C(C)C)C(=O)O[C@H](C(C)C)C(=O)N(C)[C@@H](C(C)C)C(=O)O[C@H](C(C)C)C(=O)N1C (stereo not given in full) | 14.9% (inactive)
2 | CC(=O)O[C@@H]1C[C@H]2O[C@@H]3C=C(C)CC[C@]3(C)[C@]1(C)[C@]21CO1 | 8.44% (active)
3 | COc1cc(C)c(-c2ccc(OC)c(=O)cc2C)c(OC)c1OC | 5.3% (active) and 100% (inactive)
4 | CC(C)(O)/C=C/C(=O)[C@](C)(O)[C@H]1[C@H](O)C[C@@]2(C)[C@H]3CC=C4[C@@H](C[C@H](O)C(=O)C4(C)C)[C@]3(C)C(=O)C[C@]12C | 23% (inactive)
5 | COc1cc2c(O[C@@H]3OC[C@H](OC(C)=O)[C@H](OC(C)=O)[C@H]3O)c3c(c(-c4ccc5c(c4)OCO5)c2cc1OC)C(=O)OC3 | 24.3% (inactive)
6 | NC1CCc2cc(O)c(O)cc2C1 (stereo not given) | 101% (inactive)
7 | C/C=C/CC(C)C(O)[C@H](NC(=O)[C@@H]1CCCN1C(=O)C(C)(C)NC(=O)CCCCCCCCC)C(=O)N[C@@](C)(CC)C(=O)N[C@@H](CCC(N)=O)C(=O)N[C@H](CCC(N)=O)C(=O)NC(C)(C)C(=O)N[C@@](C)(CC)C(=O)N[C@@H](CCC(N)=O)C(=O)N[C@H](CC(C)C)C(=O)N[C@H](CO)CC(C)C (stereo not given in full) | 99.4% (inactive) and -48.6% (active)
8 | C/C=C/CC(C)C(O)[C@H](NC(=O)[C@@H]1CCCN1C(=O)C(C)(C)NC(=O)CCCCCCCCC)C(=O)N[C@@](C)(CC)C(=O)N[C@@H](CCC(N)=O)C(=O)N[C@H](CCC(N)=O)C(=O)NC(C)(C)C(=O)NC(C)(C)C(=O)N[C@@H](CCC(N)=O)C(=O)N[C@H](CC(C)C)C(=O)N[C@H](CO)CC(C)C (stereo not given in full) | 5.65% (active) and 38.4% (inactive)
9 | CC1=C(CN(O)C(N)=O)C2=C(C)C3(CC3)[C@@](C)(O)C(=O)C2=C1 | 1.75% (active)
10 | N#Cc1c(-n2c(Br)c(Br)c3cc(Br)ccc32)[nH]c2c(Br)cc(Br)cc12 | 1.23% (active)
11 | CN(CCF)/N=N/c1nc[nH]c1C(N)=O | 27% (inactive)
12 | CC1=C[C@H]2O[C@@H]3C[C@@H](O)[C@](C)([C@@]2(C)CC1)[C@@]31CO1 | 27.7% (inactive)
13 | COc1cccc2c1cc([N+](=O)[O-])c1c(C(=O)O)cc3c(c12)OCO3 | 102% (inactive)
14 | C[C@@H]1C[C@H]2C(=O)O[C@@H](C)C(NC(=O)[C@H](Cc3cc(F)cc(F)c3)NC(=O)Nc3ccc(OS(=O)(=O)F)cc3)C(=O)N3CCC[C@H]3C(=O)N3CCO[C@H](C)[C@H]3C(=O)N[C@@H](CO)C(=O)N2C1 (stereo not given in full) | 23.6% (inactive)
15 | CC(C)=CCc1c2c(c(O)c3c1O[C@]14C(=C[C@@H]5C[C@H]1C(C)(C)O[C@@]4(C/C=C(/C)C(=O)O)C5=O)C3=O)C=CC(C)(C)O2 | -59.4% (active)
16 | CC1=C2C(=C[C@@](C)(COC(=O)c3ccc(S(=O)(=O)F)cc3)[C@@H]2O)C(=O)[C@](C)(O)C12CC2 | -31.1% (active)
17 | CC1=C[C@H]2O[C@@H]3C[C@H]4OC(=O)/C=C\C=C\[C@H]([C@@H](C)O)OCC[C@@H](C)[C@H](O)C(=O)OC[C@@]2(CC1)[C@]4(C)[C@]31CO1 | -12.8% (active)
18 | CC1=C(CN(O)C(N)=O)C2=C(C)C3(CC3)[C@](C)(O)C(=O)C2=C1 | 6.82% (active)
19 | O=C(CCCc1ccc(N(CCCl)CCCl)cc1)OCc1ccccc1 | 89.7% (inactive)
20 | COc1cc2c(cc1OC)[C@@H]1N(CC2)C(=O)c2ccccc2[C@@]1(C)C(=O)O | 104% (inactive)

Row | Structure (SMILES) | growth
21 | Cc1ccc(CNc2nc3ccc(OC/C(=C/F)CN)cc3o2)cn1 | 108% (inactive)
22 | CC1=C2C(=O)[C@](C)(CO)C=C2C(=O)[C@](C)(O)C12CC2 | 33% (inactive)
23 | CC1=C(CCC=NNC(N)=O)C2=C(C)C3(CC3)[C@@](C)(O)C(=O)C2=C1 | -36.1% (active)
24 | CC1=C2C(=C[C@@](C)(COS(C)(=O)=O)[C@@H]2O)C(=O)[C@](C)(O)C12CC2 | 12.5% (inactive)
25 | COC(=O)[C@H]1[C@@H](O)[C@@]2(O)c3c(OC)cc(OC)cc3O[C@@]2(c2ccc(OC)cc2)[C@@H]1c1ccccc1 | -11.6% (active)
26 | C/C=C\C(=O)O[C@@H]1CC2O[C@@H]3C=C(C)C(=O)C[C@]3(C)[C@]1(C)[C@]21CO1 | 0.288% (active)
27 | C=C1[C@@H](C)C2[C@H](Cc3ccccc3)NC(=O)[C@]23[C@H](OC(C)=O)/C=C/[C@@](C)(O)C(=O)[C@@H](C)C/C=C/[C@H]3[C@@H]1O (stereo not given in full) | 74.6% (inactive)
28 | CCCCCCCCCC(=O)N[C@@](C)(CC)C(=O)N1CCC[C@H]1C(=O)N[C@@H](CC(C)C)C(=O)N[C@@](C)(CC)C(=O)N[C@@H](CCC(N)=O)C(=O)N[C@H](CCC(N)=O)C(=O)NC(C)(C)C(=O)NC(C)(C)C(=O)N[C@@H](CCC(N)=O)C(=O)N[C@H](CC(C)C)C(=O)N[C@H](CO)CC(C)C | -74.1% (active) and -63.2% (active)
29 | C/C=C/CC(C)C(O)[C@H](NC(=O)[C@@H]1CCCN1C(=O)C(C)(C)NC(=O)CCCCCCC)C(=O)N[C@@](C)(CC)C(=O)N[C@@H](CCC(N)=O)C(=O)N[C@H](CCC(N)=O)C(=O)NC(C)(C)C(=O)NC(C)(C)C(=O)N[C@@H](CCC(N)=O)C(=O)N[C@H](CC(C)C)C(=O)N[C@H](CO)CC(C)C (stereo not given in full) | 106% (inactive) and 24.6% (inactive)
30 | C/C=C/CC(C)C(O)[C@H](NC(=O)[C@@H]1CCCN1C(=O)C(C)(C)NC(=O)CCCCCCCCC)C(=O)NC(C)(C)C(=O)N[C@@H](CCC(N)=O)C(=O)N[C@H](CCC(N)=O)C(=O)NC(C)(C)C(=O)NC(C)(C)C(=O)N[C@@H](CCC(N)=O)C(=O)N[C@H](CC(C)C)C(=O)N[C@H](CO)CC(C)C (stereo not given in full) | 16.4% (inactive) and 4.24% (active)
31 | CC1=C2C(=C[C@@](C)(C=O)[C@@H]2O)C(=O)[C@](C)(O)C12CC2 | 14.1% (inactive)
32 | CC1=C[C@H]2O[C@@H]3C[C@H]4OC(=O)/C=C\C=C\[C@H]([C@@H](C)O)OCC/C(C)=C/C(=O)OC[C@@]2(CC1)[C@]4(C)[C@]31CO1 | -24.4% (active)
33 | COC1[C@@H]2C[C@H]3C(C)(C)O[C@@](C/C=C(/C)C(=O)O)(C2=O)[C@]32Oc3c(CC=C(C)C)c4c(c(O)c3C(=O)[C@H]12)C=CC(C)(C)O4 (stereo not given in full) | -58.5% (active)
34 | CC(=O)O[C@@H]1[C@@H]2O[C@H]2[C@@](C)(O)C(=O)[C@@H](C)C/C=C/[C@H]2[C@@H]3O[C@]3(C)[C@@H](C)C3[C@H](Cc4ccccc4)NC(=O)[C@@]312 (stereo not given in full) | 84.4% (inactive)
35 | COc1cc(OC)c(S(=O)(=O)N(CCCl)CCCl)cc1C(=O)/C=C/c1ccc(Cl)cc1 | 59.8% (inactive)
36 | N#Cc1nc(-c2ccccc2)oc1N1CCC(S(=O)(=O)F)CC1 | 94.3% (inactive)
37 | COc1cc2c(O[C@@H]3OC[C@H](O)[C@H](O)[C@H]3O)c3c(c(-c4ccc5c(c4)OCO5)c2cc1OC)C(=O)OC3 | 22% (inactive)
38 | CN1C(=O)[C@]23SSC1(C)C(=O)N2[C@H]1Nc2ccccc2C1([C@@]12c4ccccc4N[C@@H]1N1C(=O)C4(C)SS[C@]1(C(=O)N4C)[C@H]2O)[C@@H]3O (stereo not given in full) | -76.1% (active)
39 | C[C@@H]1CCC/C=C/[C@H]2C[C@@H](O)C[C@@H]2[C@@H](O)/C=C/C(=O)O1 | 3.04% (active)
40 | CC1=C2C(=C[C@@](C)(COC(=O)c3ccc(S(=O)(=O)F)cc3)[C@@H]2OC(=O)c2ccc(S(=O)(=O)F)cc2)C(=O)[C@](C)(O)C12CC2 | 5.91% (active)
